Structures are written as SMILES. Out of some 69,000 compounds screened, about 8,600 (12%) showed an effect of 50% or more. This excerpt belongs to a sample that is enriched for strong results.

The test system of the assay is Plasmodium berghei. Kind of assay: Screen against P. berghei liver stage (PbLuc), transformed with Luciferase, at 10uM. The format is functional, HepG2. The following applies: tested at 10 uM.
For the compound `Cc1cnn(C2CCCN(C(=O)c3cn4ccccc4n3)C2)c1` (stereo not drawn), the INHIBITION is 22.3%. Under `CCc1nc(CN2CCOC(CNc3cccnn3)C2)cs1` (stereo not drawn) stands 41.5%; under `COc1cccc(F)c1CN1CCC(c2nc(C)cc(C)n2)C1` (stereo not drawn), 43.45%. Next, `CCOc1ncccc1CNC(=O)c1c(C)oc(C)c1C`: 29.75%; `O=C(C1CCC1)N1CCN(C(=O)c2cnccn2)[C@H]2CS(=O)(=O)C[C@H]21`: 23.5%; `CC(=O)c1ccc(OCC(=O)NS(=O)(=O)c2cccnc2)cc1`: 35.9%. Take `Cc1cc(C2CCCN(C(=O)c3ccc(OCC4CC4)nc3)C2)n[nH]1` (stereo not drawn): the INHIBITION is 20.4%.

With `CC1c2ncc(COCC3CCOCC3)n2CCN1Cc1cccnc1` (stereo not drawn), the INHIBITION stood at 12.1%. For `Cn1cc(C[C@H]2[C@H](O)CCN2Cc2ccncc2)cn1`, the INHIBITION is listed as 46.2%. Next, `COc1cccc(NC(=O)Cn2cc(-c3ccccc3)ncc2=O)c1`: 28.2%; `Cc1cc(C)n(CC2CCCN2C(=O)c2ccc(NC3CC3)nc2)n1` (stereo not drawn): -5.07%; `Cc1ccc2c(c1)OC(C)CN2C(=O)Cc1ccc(C)nc1` (stereo not drawn): 59.1%. With `COc1ccccc1C(NCc1ccc(SC)cc1)c1nccn1C` (stereo not drawn), the INHIBITION was 29.06%. Next, `Cc1cccc(COC2COC3(CCN(S(C)(=O)=O)CC3)C2)n1` (stereo not drawn): 44.2%. Under `CC(C)Nc1ncnc2c1CCN(C(=O)CN(C)C)CC2` stands 36.9%; under `COCCCC1(CO)CCCN(Cc2nccs2)C1` (stereo not drawn), 75.2%; under `CCOc1c(OC)cc(C=Cc2ncc(C(=O)NC)s2)cc1OC`, 52.6%. Consider `CSc1nnc(C2CCN(C(=O)N3CCCC3)CC2)n1C`, for which the INHIBITION came to 16.185%. For the compound `O=C(CN(CC(O)c1ccc(F)cc1)C1CC1)NC1CCOCC1` (stereo not drawn), the INHIBITION stood at 22.6%. `CC(C)NC(=O)c1ccc2nnc(C3CCN(C(=O)NC(C)C)C3)n2c1` (stereo not drawn): the INHIBITION amounted to 8.85%.

As to `C=C(C)CN1CCC(NC(=O)NCCc2cccc(C(N)=O)c2)CC1`, the INHIBITION was 57.3%.

`CCc1nc(C)cn1C(=O)Nc1ccc(C)cc1`: the INHIBITION was determined as -4.82%. As to `Cc1sc2ncnc(N3CCC(N(C)Cc4cnn(C)c4)CC3)c2c1C`, the INHIBITION is on record as 61.2%. Next, `CCOCC1CN(C(=O)c2ccncn2)Cc2cnn(C)c21` (stereo not drawn): 1.48%; `CCc1ccc(C(=O)N2CCN(CC(O)c3ccccc3)CC2)o1` (stereo not drawn): 37.9%; `CC(=O)NCCNc1nccc(CCC(F)(F)F)n1`: -41.8%. In the case of `CO[C@H]1CN(C(=O)OC(C)(C)C)CC1NCc1ccco1` (stereo partly drawn), the INHIBITION came to 74%. Next, `Cc1noc(C)c1CN1C[C@@H]2COC[C@@H](CC(=O)N3CCCCO3)[C@@H]2C1`: 41.6%. Under `CSc1ccc(CCN2CCN([C@H]3CCCC[C@@H]3O)CC2)cc1` stands 25.1%. Consider `CN(C)c1cncc(C2CCN(CC3(O)CCCCC3)CC2)n1`, for which the INHIBITION is given as 37.6%. `COCCN1C[C@@H]2CN(Cc3ccc(C)s3)CCC[C@]2(C(=O)O)C1`: the INHIBITION came to 24.9%. Next, `COc1ccc(C(=O)N2CCCC(CNS(C)(=O)=O)C2)cc1F` (stereo not drawn): 11.6%; `Cc1cc(NC(=O)NCc2ccc(S(=O)(=O)N3CCCC3)s2)no1`: 68%. Under `OC1(Cn2ccc3ncccc32)CCN(Cc2ccccc2F)CC1` stands 70.1%; under `COc1cc(-c2n[nH]c(CC#N)n2)cc(OC)c1OC`, 12.7%; under `Cc1cc(NCCc2nnc(N)s2)nc(-c2cccnc2)n1`, 16.7%. Regarding `c1cc(CN2CCC(c3ccnc4nccn34)C2)ccn1` (stereo not drawn), the INHIBITION is reported as 35.7%. As to `NC(=O)c1nc(COc2ccc3c(c2)OCO3)no1`, the INHIBITION was found to be -83.7%. Take `CSc1ccc(-n2nnc(C(=O)O)c2-c2ccccn2)cc1`: the INHIBITION is 36.2%. As to `CC(C)[C@H]1CN(C(=O)CC2CCC2)C[C@@H]1N(C)C`, the INHIBITION is recorded as 3.06%. For the compound `CCNc1ncc(C(=O)N[C@H](C(N)=O)c2ccccc2)cn1`, the INHIBITION was determined as 17.1%. In the case of `Cc1noc(Cl)c1CCC(=O)N1CCN(Cc2ccncc2)CC1`, the INHIBITION is 1.78%. Next, `O=C1OCCCN1Cc1nc(-c2ccncc2)no1`: 36.5%; `Cc1nc(CN2CCc3ncnc(C4CCOC4)c3CC2)cs1` (stereo not drawn): -33%; `CCOc1cc(C)nc(N2CCN(C(=O)c3cnc[nH]3)CC2)n1`: -3.2%.

Turning to `CS(=O)(=O)N1CCC2(CCCN(c3ncc(F)cn3)C2)C1` (stereo not drawn), the INHIBITION is 28.2%. As to `c1csc(CN(Cc2ccsc2)CC2CCCO2)n1` (stereo not drawn), the INHIBITION is on record as -12.2%. Consider `Cc1nc2ccc(C(=O)N(CCC#N)CCC#N)cc2nc1C`, for which the INHIBITION stood at -37.4%.

For the compound `COCC(=O)N1CCC2(C1)c1ccccc1S(=O)(=O)N2CCC(C)C` (stereo not drawn), the INHIBITION was found to be -14.2%. Next, `O=C1CNc2ncnc(N3CCN(Cc4ccccc4F)CC3)c2N1`: 39.1%. Regarding `CN(C)S(=O)(=O)N1CC[C@]2(C[C@H](Oc3ncccc3F)CO2)C1`, the INHIBITION amounted to 34.1%. Next, `CC(C)C[C@H]1CN(c2nc3c(cc2C(N)=O)CCC3)CC[C@@]1(C)O`: -22.5%; `Cc1nc(C(=O)N2CCCC(c3cc(C(F)(F)F)[nH]n3)C2)c[nH]1` (stereo not drawn): 33.8%.

In the case of `CN(C)C(=O)N1C[C@H]2CC[C@@H](C1)N(C(=O)c1c(Cl)cccc1Cl)C2`, the INHIBITION was 12.1%.

For `CSCCC1c2nc[nH]c2CCN1Cc1cncn1C` (stereo not drawn), the INHIBITION is on record as 56.1%. Under `CCC(O)CN1CCN(C(=O)c2ccn(-c3ccccc3)n2)CC1` (stereo not drawn) stands 2.3%. In the case of `CS(=O)(=O)N1C[C@@H]2CCN(C(=O)c3ccco3)[C@@H]2C1`, the INHIBITION was 24.9%. In the case of `O=C(c1nnn(-c2ccc(F)cc2)n1)N(CCO)Cc1ccccc1`, the INHIBITION is -137%.

As to `CCn1cc(S(=O)(=O)N2CCN(S(=O)(=O)c3ccc(Br)s3)CC2)cn1`, the INHIBITION was 41%. As to `O=C(c1sccc1Br)N(Cc1cccnc1)C1CC1`, the INHIBITION came out at 25.2%. Under `CC(C)c1cc(CN2CCNCC2)no1` stands 30.8%. Next, `CCCc1cc(C(=O)Nc2nc(SC)ns2)n(C)n1`: -106.9%; `CN1CCN(C2CCN(C(C(N)=O)c3ccccc3)CC2)C1=O` (stereo not drawn): 20.9%. Next, `COc1ccc(CN2CCC3(CCCN(c4ncc(F)cn4)C3)C2)cc1` (stereo not drawn): 74.2%; `CC(=O)c1ccc(CNC(=O)c2cc(C#N)cn2C)nc1C`: 12%; `CC(C)CC(=O)Nc1ccc2c(c1)ncn2CC(=O)NCCN(C)C`: 32.4%. `Cc1nnc(CNCC2(O)CCCN(Cc3ccc(F)c(F)c3)C2=O)[nH]1` (stereo not drawn): the INHIBITION is listed as -1.33%.

As for `Cc1ccsc1[C@@H]1CCN(C(=O)c2cc3ccccc3[nH]2)C[C@H]1O`, the INHIBITION amounted to 66.9%. With `CCc1nc(CN(C(C)=O)C2CCN(CCc3ccccc3)C2)no1` (stereo not drawn), the INHIBITION was determined as 19.4%.

Turning to `O=C1OCCN1C1CCN(Cc2cc3n(n2)CCCNC3)CC1`, the INHIBITION is reported as -78.3%. As to `CCOCc1cnc2n1CCN(C(=O)c1cccc3c1OCCO3)C2C` (stereo not drawn), the INHIBITION is listed as 52.1%. For `Cc1cc(C2NC(=O)CN2Cc2ccc(Br)cc2)cc(C)c1O` (stereo not drawn), the INHIBITION was 60.4%. As to `COCCC(=O)N1CCC2(COCc3cnc(N(C)C)nc32)C1` (stereo not drawn), the INHIBITION was 53.2%. As to `CC(=O)NCCOc1c(Cl)cccc1Cl`, the INHIBITION is recorded as 22%. For `CN1C(=O)CCC12CCC(NC(=O)NCc1cccnc1)CC2` (stereo not drawn), the INHIBITION stood at 28.5%.

With `O=C(O)Cn1nc(-c2ccccc2F)ccc1=O`, the INHIBITION was determined as 26.4%. Under `CCc1cc(NC(C)(C)C)nc(N2CCOCC2)n1` stands -3.12%; under `CC(O)(CNC(=O)c1c(F)cccc1Cl)c1ccco1` (stereo not drawn), 55.6%. As for `CCC(=O)N1CCCC1c1csc(Nc2cnccn2)n1` (stereo not drawn), the INHIBITION was found to be -4.82%. For the compound `O=C(c1cnccn1)N1CCCC2(CCN(Cc3ccc(F)cc3)C2)C1` (stereo not drawn), the INHIBITION is 8.03%. Under `CN(C)C(=O)C1CN(Cc2ccccn2)CCN(S(C)(=O)=O)C1` (stereo not drawn) stands 89.3%.

For the compound `Cc1ccc(OCC(=O)NS(=O)(=O)c2cccnc2)cc1C`, the INHIBITION is reported as 1.48%. Under `COc1ccc(CN(C)CCS(=O)(=O)c2ccc(Cl)cc2)cc1OC` stands 68.8%; under `Cc1ccccc1OCC(O)C(=O)N1CCC2(CC1)CN(C)C(=O)O2` (stereo not drawn), 39.6%.

`CCn1cc(Cl)c(C(=O)Nc2ccc3c(c2)C(C)(C)C(=O)N3C)n1`: the INHIBITION is on record as 20.9%. As to `O=C1NC(c2cnc(C3CCC3)s2)Nc2ncccc21` (stereo not drawn), the INHIBITION is recorded as -44.2%. Next, `COc1ccc(OC)c(CNCc2ccnc(N3CCCCC3)c2)c1`: 10.6%. Under `CC[C@H]1COCCN1C(=O)CCCn1nnc(-c2ccc(F)cc2)n1` stands 35%; under `O=C(c1ncccc1O)N1CCN(Cc2ccco2)C(CCO)C1` (stereo not drawn), 17%; under `CCc1nc(C2CCCN2Cc2nc(Cc3ccccc3)no2)no1` (stereo not drawn), 31.3%. Under `O=C(CC1Cn2ncnc2NC1=O)Nc1cccc(C(F)(F)F)c1` (stereo not drawn) stands 54%; under `Cc1cncc(C2CCCN2CCO)n1` (stereo not drawn), 0.696%.

As for `CN(C)c1nccc(C2CCN(C3CCCCC3O)CC2)n1` (stereo not drawn), the INHIBITION was determined as 27.6%. For the compound `Cc1cc(CNc2ccnn2C)ccc1-n1cncn1`, the INHIBITION was found to be 62.8%. With `COc1ccc(CCN(C)C2CCCN(Cc3noc(C)n3)C2)cc1` (stereo not drawn), the INHIBITION was determined as -42.3%. Under `CCc1nnc(Nc2cccc(C3CCN(C(=O)CN(C)C)CC3)n2)s1` stands 22%. Take `Cn1cc([C@@H]2CN(S(=O)(=O)c3ccccc3F)C[C@H]2N)c2ccncc21`: the INHIBITION was found to be 18%. Next, `CC(C)C1CN(C(=O)c2ccncc2)CCS1` (stereo not drawn): 19.6%; `COc1ccc(CNC(=O)Nc2cccnc2OC)cc1O`: 9.54%; `CCC(C)N(Cc1sccc1C)C(=O)c1cnc[nH]1` (stereo not drawn): 9.41%. For the compound `Cn1cc(NC(=O)c2cccc3cccnc23)ccc1=O`, the INHIBITION is -10.8%.

Regarding `c1nc(N2CCOC(Cn3cncn3)C2)c2sccc2n1` (stereo not drawn), the INHIBITION is recorded as 49.4%.

Consider `Cc1nc[nH]c1CN1C[C@H]2CC[C@@H](C1)N(C(=O)CCc1cnn(C)c1)C2`, for which the INHIBITION is 40.1%.

(Values after ChEMBL document CHEMBL4513216, “Probing the Open Global Health Chemical Diversity Library for Multistage-Active Starting Points for Next-Generation Antimalarials” (ACS Infect Dis, 2020).)
